According to PMC4081100, “A DNA-binding-site landscape and regulatory network analysis for NAC transcription factors in Arabidopsis thaliana”:

Key:
Assay in all cases: universal protein binding microarray (PBM); transcription factors of Arabidopsis thaliana; high values mean tight binding
Settings in all cases: protein: recombinant; tags: GST; chain copies: 2; dsDNA, one strand shown
GST-ANAC092(1-176) = target: T1, GST-ANAC092(1-176) (Arabidopsis thaliana, UniProt Q9FKA0 1-176)
T1 sequence: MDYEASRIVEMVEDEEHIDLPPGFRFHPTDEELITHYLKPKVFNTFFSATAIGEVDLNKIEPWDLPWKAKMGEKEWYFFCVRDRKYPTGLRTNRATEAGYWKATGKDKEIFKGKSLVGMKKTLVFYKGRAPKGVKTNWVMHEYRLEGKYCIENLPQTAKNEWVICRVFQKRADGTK
How it was run: (§1)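 Binding is expressed as the normalised enrichment score (E-score). Proteins carrying a GST tag, whether NAC-domain, full-length or DNA-binding-domain forms, were induced in cells, and zinc acetate was added for zinc-finger proteins. After purification on glutathione–Sepharose 4B and quantification by A280 or anti-GST western blot, each was applied in duplicate at 200 to 500 nM final to custom all-10-mer Agilent 4 × 180K arrays made double-stranded by primer extension. Gapped and ungapped 8-mers were scored.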

GST-NTL6(1-168) = GST-NTL6(1-168) (Arabidopsis thaliana, UniProt Q9SCK6 1-168)
How it was run: as §1

GST-ANAC019 NAC domain = target: T2, GST-ANAC019 NAC domain (Arabidopsis thaliana, UniProt Q9C932 14-162)
T2 sequence: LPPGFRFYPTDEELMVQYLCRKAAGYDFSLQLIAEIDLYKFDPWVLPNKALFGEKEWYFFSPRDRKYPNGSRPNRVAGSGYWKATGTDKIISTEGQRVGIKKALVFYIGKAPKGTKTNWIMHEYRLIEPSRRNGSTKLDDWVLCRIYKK
How it was run: as §1

GST-ANAC055(1-171) = target: T3, GST-ANAC055(1-171) (Arabidopsis thaliana, UniProt Q9LDY8 1-171)
T3 sequence: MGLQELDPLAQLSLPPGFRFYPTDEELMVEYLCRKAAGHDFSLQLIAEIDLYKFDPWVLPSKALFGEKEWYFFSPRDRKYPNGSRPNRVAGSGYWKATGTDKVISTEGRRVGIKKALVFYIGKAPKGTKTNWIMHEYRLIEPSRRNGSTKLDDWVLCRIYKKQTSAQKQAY
How it was run: as §1

GST-ATAF1 NAC domain = target: T4, GST-ATAF1 NAC domain (Arabidopsis thaliana, UniProt Q39013 7-158)
T4 sequence: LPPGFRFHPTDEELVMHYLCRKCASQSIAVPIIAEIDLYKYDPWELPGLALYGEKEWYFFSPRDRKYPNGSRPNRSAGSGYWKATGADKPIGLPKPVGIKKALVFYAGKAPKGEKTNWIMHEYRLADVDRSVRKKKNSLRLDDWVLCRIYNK
How it was run: as §1

[1] = target: T5, GST-ANAC092(1-285) full length (Arabidopsis thaliana, UniProt Q9FKA0 1-285)
T5 sequence: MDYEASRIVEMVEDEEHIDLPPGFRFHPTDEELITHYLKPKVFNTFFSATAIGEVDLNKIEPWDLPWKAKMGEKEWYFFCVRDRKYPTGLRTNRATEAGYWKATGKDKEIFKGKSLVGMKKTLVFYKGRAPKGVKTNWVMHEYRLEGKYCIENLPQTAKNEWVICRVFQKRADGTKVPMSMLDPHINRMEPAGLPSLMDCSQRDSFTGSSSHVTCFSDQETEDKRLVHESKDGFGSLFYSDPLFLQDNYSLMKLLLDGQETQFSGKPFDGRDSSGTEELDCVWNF
How it was run: as §1

GST-NAP(1-166) = target: T6, GST-NAP(1-166) (Arabidopsis thaliana, UniProt O49255 1-166)
T6 sequence: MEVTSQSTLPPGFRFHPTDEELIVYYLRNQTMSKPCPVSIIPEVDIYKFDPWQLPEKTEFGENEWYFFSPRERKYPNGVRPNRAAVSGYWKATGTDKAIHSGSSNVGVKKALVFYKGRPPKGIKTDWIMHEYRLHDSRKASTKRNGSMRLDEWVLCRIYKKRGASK
How it was run: as §1

GST-NST2(1-184) = target: T7, GST-NST2(1-184) (Arabidopsis thaliana, UniProt Q9M274 1-184)
T7 sequence: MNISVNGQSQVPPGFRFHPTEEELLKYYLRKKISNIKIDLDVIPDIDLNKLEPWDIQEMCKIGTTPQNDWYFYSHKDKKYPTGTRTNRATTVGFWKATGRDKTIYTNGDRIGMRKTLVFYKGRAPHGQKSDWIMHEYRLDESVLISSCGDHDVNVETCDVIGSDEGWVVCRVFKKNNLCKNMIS
How it was run: as §1

GST-NTL8 NAC domain = target: T8, GST-NTL8 NAC domain (Arabidopsis thaliana, UniProt Q9XIN7 14-156)
T8 sequence: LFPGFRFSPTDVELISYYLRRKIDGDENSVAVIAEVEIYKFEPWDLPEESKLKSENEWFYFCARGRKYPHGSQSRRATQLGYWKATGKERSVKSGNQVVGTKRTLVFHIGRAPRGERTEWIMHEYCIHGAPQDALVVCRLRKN
How it was run: as §1

GST-SND1(1-203) = target: T9, GST-SND1(1-203) (Arabidopsis thaliana, UniProt Q9LPI7 1-203)
T9 sequence: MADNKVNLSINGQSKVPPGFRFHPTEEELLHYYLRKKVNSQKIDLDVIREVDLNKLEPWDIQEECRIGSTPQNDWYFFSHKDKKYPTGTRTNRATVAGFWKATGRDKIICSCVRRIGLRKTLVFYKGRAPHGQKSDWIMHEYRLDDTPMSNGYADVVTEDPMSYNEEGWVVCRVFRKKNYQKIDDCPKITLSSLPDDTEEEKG
How it was run: as §1

GST-VND3 NAC domain = target: T10, GST-VND3 NAC domain (Arabidopsis thaliana, UniProt Q9FH59 12-162)
T10 sequence: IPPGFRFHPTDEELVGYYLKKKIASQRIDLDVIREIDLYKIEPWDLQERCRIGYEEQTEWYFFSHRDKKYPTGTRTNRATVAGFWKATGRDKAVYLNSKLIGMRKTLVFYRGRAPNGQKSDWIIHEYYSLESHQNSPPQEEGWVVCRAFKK
How it was run: as §1

GST-VND7 NAC domain = target: T11, GST-VND7 NAC domain (Arabidopsis thaliana, UniProt Q9C8W9 9-158)
T11 sequence: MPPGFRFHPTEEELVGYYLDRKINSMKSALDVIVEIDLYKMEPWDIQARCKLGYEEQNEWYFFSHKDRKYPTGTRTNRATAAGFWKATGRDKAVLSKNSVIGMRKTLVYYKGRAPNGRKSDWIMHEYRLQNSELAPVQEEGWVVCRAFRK
How it was run: as §1

Chain of GST-NTL6(1-168) (Q9SCK6 1-168): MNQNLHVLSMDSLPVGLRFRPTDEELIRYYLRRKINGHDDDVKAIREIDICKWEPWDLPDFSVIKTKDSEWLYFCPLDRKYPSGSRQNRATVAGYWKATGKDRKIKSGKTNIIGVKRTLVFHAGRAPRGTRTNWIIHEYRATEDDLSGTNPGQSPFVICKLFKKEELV

Sequence | binding signal (GST-ANAC092(1-176)) [E-score] | binding signal (GST-NTL6(1-168)) [E-score] | binding signal (GST-ANAC019 NAC domain) [E-score] | binding signal (GST-ANAC055(1-171)) [E-score] | binding signal (GST-ATAF1 NAC domain) [E-score] | binding signal [1] [E-score] | binding signal (GST-NAP(1-166)) [E-score] | binding signal (GST-NST2(1-184)) [E-score] | binding signal (GST-NTL8 NAC domain) [E-score] | binding signal (GST-SND1(1-203)) [E-score] | binding signal (GST-VND3 NAC domain) [E-score] | binding signal (GST-VND7 NAC domain) [E-score]
ATTGAGTA | 0.329 | 0.135 | 0.143 | 0.176 | 0.251 | 0.365 | 0.0897 | 0.312 | 0.129 | 0.404 | 0.282 | 0.258
AAGGAAAT | 0.191 | 0.384 | 0.147 | 0.0899 | 0.122 | 0.163 | 0.06 | 0.15 | 0.466 | 0.258 | 0.144 | 0.0723
CACGAAAC | 0.425 | 0.112 | 0.358 | 0.343 | 0.261 | 0.452 | 0.208 | 0.224 | 0.137 | 0.177 | 0.326 | 0.246
ACGTAACA | 0.438 | 0.133 | 0.389 | 0.413 | 0.365 | 0.426 | 0.417 | 0.345 | 0.205 | 0.409 | 0.41 | 0.419
GCGTATAA | 0.375 | 0.0699 | 0.0915 | 0.23 | 0.229 | 0.409 | 0.181 | 0.285 | 0.11 | 0.399 | 0.213 | 0.161
CTACGTAA | 0.329 | 0.0836 | 0.352 | 0.295 | 0.316 | 0.378 | 0.312 | 0.0582 | 0.105 | 0.402 | 0.378 | 0.345
GGAAGCAA | 0.318 | 0.36 | 0.117 | 0.136 | 0.137 | 0.405 | 0.0755 | 0.242 | 0.269 | 0.385 | 0.118 | 0.0735
GTTACGTA | 0.463 | 0.214 | 0.482 | 0.473 | 0.463 | 0.456 | 0.483 | 0.337 | 0.319 | 0.442 | 0.471 | 0.477
TACGCAAA | 0.469 | 0.104 | 0.385 | 0.315 | 0.323 | 0.469 | 0.355 | 0.393 | 0.0978 | 0.473 | 0.405 | 0.334
ACGTAACT | 0.443 | 0.174 | 0.48 | 0.451 | 0.444 | 0.424 | 0.474 | 0.251 | 0.247 | 0.325 | 0.466 | 0.474
AACGTAAT | 0.293 | 0.183 | 0.266 | 0.32 | 0.359 | 0.357 | 0.286 | 0.309 | 0.114 | 0.449 | 0.359 | 0.274
CTTACGCA | 0.359 | 0.0871 | 0.265 | 0.199 | 0.187 | 0.389 | 0.243 | 0.278 | 0.111 | 0.429 | 0.255 | 0.295
